# The whole screen tested about 69,000 compounds, of which about 8,600 (12%) showed an effect of 50% or more. Only a selection was taken, and strong results are over-represented in it overall.
# Test system: Plasmodium berghei
# Test: Screen against P. berghei liver stage (PbLuc), transformed with Luciferase, at 10uM
# Type: functional, HepG2
# Settings: tested at 10 uM
row,Structure (SMILES),INHIBITION
1,CCn1cnnc1CNC(=O)NC(C)C(C)C (stereo unspecified),10%
2,O=C(COCc1ccccc1)NCc1ccc(O)c(F)c1,-7.93%
3,CC(Cn1cccn1)NCc1csc2c1CCCC2 (stereo unspecified),46.6%
4,CCc1cc(NCCCNS(C)(=O)=O)nc(-c2ccccn2)n1,12.4%
5,Cc1cc(O)c(OCC(=O)/N=c2\[nH]c(C)c(C)s2)cn1,-69.4%
6,Cn1ccnc1-c1cn(CCc2nnc(N)s2)nn1,40.2%
7,CCCC(=O)N1Cc2ccccc2CC2(CCN(C)C2)C1 (stereo unspecified),40%
8,c1nc(CN2CCCC(Cc3ccc(NC4CCCC4)nn3)C2)c[nH]1 (stereo unspecified),13.7%
9,CN1CCN(S(=O)(=O)c2cccc(S(=O)(=O)C3CCS(=O)(=O)C3)c2)CC1 (stereo unspecified),46.7%
10,CC(=O)NC(C)C1=CCCN(Cc2ccc(C(=O)O)cc2)C1 (stereo unspecified),37.2%
11,COCCCSc1ccc(NC(=O)Nc2cn[nH]c2)cc1,41.2%
12,CC(=O)N1N=C(c2cccs2)OC1C(=O)Nc1ccccc1 (stereo unspecified),-4.32%
13,CCn1cnnc1C1CCN(C(=O)c2cccc(OC)c2OC)CC1,22.3%
14,COc1ncccc1NC(=O)N(Cc1ccccn1)C1CC1,-47.6%
15,NCCc1cccc(CN2CCN(c3cccc(Cl)c3)C(=O)C2)c1,50.5%
16,CC(C)Oc1ccc(CNC(=O)CC(F)(F)F)cc1F,-4.69%
17,Cc1cccc(OC2CN(C(=O)C3CC(=O)N(C4CC4)C3)C2)c1 (stereo unspecified),31.4%
18,CC(C)OCc1nn(C)c2c1CCN(Cc1ccco1)C2,-16.9%
19,CCC(=O)NC1CCCN(Cc2ccc(-n3ccnc3)cc2)C1 (stereo unspecified),41.5%
20,Cc1nc(C)n(CC2CN(Cc3ccncc3)Cc3nccn3C2)n1 (stereo unspecified),-15.6%
21,CC(=O)N1CCC(c2nnc3ccc(C(=O)NC(C)C)cn23)C1 (stereo unspecified),42.6%
22,CN(Cc1ccco1)Cc1cnc2n1CCN(S(C)(=O)=O)CC2,31.9%

row,Structure (SMILES),INHIBITION
1,CNC(=O)[C@H]1C[C@@H]2CCN(CCc3ccccc3)C[C@@H]2O1,18.3%
2,OCC1CCCN(c2ncnc3c2Cc2ccccc2OC3)C1 (stereo unspecified),32.1%
3,Cc1cc(C)n(Cc2cc(C(=O)N3CCCC3c3nccs3)n[nH]2)n1 (stereo unspecified),10.7%
4,COc1ccccc1CC(=O)N1CCCC(n2nc(C)cc2C)C1 (stereo unspecified),27.1%
5,NC(=O)CN1CCCC(CCCc2ccccn2)(C(N)=O)C1 (stereo unspecified),-0.902%
6,Fc1cccc(OC2CCN(Cc3ncc[nH]3)CC2)c1,40%
7,COc1cccc(-c2n[nH]cc2C(=O)NC(C)CC(=O)O)c1 (stereo unspecified),42.3%
8,Cc1cc(NCCNc2ncccc2C)n2nc(C)cc2n1,16%
9,Cc1ccc(OCC(=O)NC2(C#N)CCSCC2)cc1C,41.4%
10,COCc1nc(CNc2cc(C)on2)cs1,51.7%
11,Cc1ccc(C2(CN(C)Cc3sccc3C)CCNCC2)nc1,6.66%
12,CN1CCC(N(C)CCC(=O)N2CCC(OCc3ccccc3)CC2)C1 (stereo unspecified),23.8%
13,Cn1c(NCC(O)c2ccc(F)c(F)c2)c(C#N)c(=O)n(C)c1=O (stereo unspecified),-52.5%
14,OCCn1cc(CN2CCN(CCOc3cccc(F)c3)CC2)cn1,33.95%
15,COCCN1CCN(CC(C)(O)c2cccc(C(F)(F)F)c2)CC1 (stereo unspecified),37.3%
16,Cc1ncsc1CCN(C)C(=O)CN1CC2(CCNCC2)OC1=O,-5.52%
17,CCCc1n[nH]c(C2CN(C(=O)CCc3cscn3)CCO2)n1 (stereo unspecified),25.3%
18,Cc1nc[nH]c1C(=O)N1CCCC2(C1)C(=O)N(C)c1ccccc12 (stereo unspecified),9.57%
19,CN(C)C[C@H]1OC[C@@H]2CN(C(=O)NCc3cccc(F)c3)CC[C@@H]21,24.9%
20,c1cc(-c2ccc3c(c2)CCC32CCN(c3nncs3)CC2)co1,24.9%
21,Cc1occc1C(=O)NCC(=O)N(C)CCCOc1ccccc1,61%
22,Cc1nn(C)c2c(NCCCn3cccn3)nc(C(C)C)nc12,62.3%

row,Structure (SMILES),INHIBITION
1,CN1CCC2(CCN(CC3CCOCC3)CC2)C1=O,26.5%
2,NC(=O)Cn1c(CO)cnc1SCC(=O)NCc1ccccc1,15%
3,CCCc1nc(N2Cc3cnn(Cc4ccc(F)cc4)c3C2)no1,26.1%
4,COCc1nc(N2CCC(CCO)CC2)c2cnn(C)c2n1,14.3%
5,O=C(c1ccccc1F)N1CCN(c2ccc(-n3cccc3)nn2)CC1,55.9%
6,CCN(CC1CCOC1)C(=O)c1cn2ccc(C)cc2n1 (stereo unspecified),30.5%
7,Cc1ccc(C(=O)N2CCCC(c3[nH]ncc3S(C)(=O)=O)C2)s1 (stereo unspecified),33.7%
8,CC(C)COC1CC2(CCN(C(=O)Cc3ccccn3)CC2)C1,64.7%
9,Cn1cnc2c1C(COCC1CC1)CN(C(=O)Cc1ccsc1)C2 (stereo unspecified),11.1%
10,O=C1CC2(CCN(CCO)CC2)CN1Cc1cc(F)cc(F)c1,60.1%
11,CCc1nc(C)c(-c2nccn2CC2CC(=O)N(CC)C2)[nH]1 (stereo unspecified),55.2%
12,CN1CCN(CCNC(=O)c2sccc2C2CC2)CC1,31.6%
13,O=c1[nH]nc2nc(N3CCCC3)ccn12,19.8%
14,CNC(=O)c1cc2c(nc1NCC1CC1)CCN(c1ncccn1)CC2,-17.1%
15,CS(=O)(=O)Nc1ccc2c(c1)NC(=O)CC2c1cnn2cccnc12 (stereo unspecified),-27.5%
16,CCN1CCC(N2CCN(c3cc(-c4nc(C)no4)ccn3)CC2)CC1,33.8%
17,NC(=O)CN1CCC(Nc2ccnc3ccc(Cl)cc23)CC1,15.1%
18,O=C(CN1CCCCC1Cn1cncn1)NCCc1ccc(F)cc1 (stereo unspecified),43.4%
19,CNC(=O)C1(CCCc2ccccn2)CN(Cc2nccn2C)C1,-40.1%
20,O=C(COc1coc(CN2CCCCC2)cc1=O)c1ccc(Cl)cc1,38.3%
21,CCOc1ccccc1C1CCCN1 (stereo unspecified),15.8%
22,Cc1ccn2cc(C(=O)N3CCCC(Cn4cc(CO)nn4)C3)nc2c1 (stereo unspecified),36.7%

row,Structure (SMILES),INHIBITION
1,O=C(NCCCNc1ccc(C(F)(F)F)cn1)c1ccc(F)cc1F,-23.9%
2,CCOC(=O)C1CCN(c2nccc(-n3nc(C)cc3C)n2)CC1,-79.8%
3,Cc1ncsc1CCC(=O)N1CCn2cccc2C1c1cccnc1 (stereo unspecified),59.1%
4,CCN1CCc2nc(N3CCOCC3)nc(NC(C)C)c2C1,24%
5,OCCCN1CCc2[nH]nc(C(c3ccccc3)c3ccccc3)c2C1,18.7%
6,CN(C)CCN1C[C@@H]2CN(c3ccccc3)C[C@@H]2C1=O,53.9%
7,Cc1cc(N(C)Cc2cc(C)on2)n2nc(C)c(C)c2n1,-45.4%
8,COc1ccc(-c2cc(C3CCCCCN3S(C)(=O)=O)on2)cc1 (stereo unspecified),12.725%
9,CC1CCN(CCCNS(=O)(=O)c2cccc(F)c2)CC1,-14.9%
10,CC(=O)Nc1ccc(C(=O)N(C)Cc2ccc(F)cc2F)s1,56%
11,Cc1noc([C@@H]2CCO[C@@H]3CCN(Cc4cccs4)C[C@@H]32)n1,24.1%
12,CCS(=O)(=O)N1C[C@H]2CCC[C@@]2(COc2ccccn2)C1,-23.7%
13,CC(C)OCCN1CCC(Nc2ncccn2)CC1,55.9%
14,CCOCCNC(=O)c1ccc(OC)cc1I,14.4%
15,Cc1nc(C)n(CC2CCCN2CC(=O)NCCc2ccsc2)n1 (stereo unspecified),91.3%
16,CNC(=O)C1CN(Cc2cc(C)on2)CCN(C2CCOCC2)C1 (stereo unspecified),-3.94%
17,CN(C)C(=O)CC1CC2(CCN(Cc3ccco3)CC2)c2ccccc21 (stereo unspecified),75%
18,CSc1ccccc1NC(=O)c1ccc(N2CCOCC2)nn1,-117%
19,CN1CC[C@H]2CN(C(=O)COCc3nc4cc(F)ccc4[nH]3)C[C@H]21,47.3%
20,O=C(NCCC1CC1)NCc1cccc(-n2ccnc2)c1,21.6%
21,NC(=O)C1CCN(c2nc3nccc(-c4ccccn4)c3c(=O)[nH]2)CC1,2.37%
22,CCO[C@@H]1CCN(C(=O)c2ccc[nH]2)[C@@H]1Cc1cnn(C)c1,29%

row,Structure (SMILES),INHIBITION
1,O=C(NCCCN1CCc2ccccc2C1)c1ccccc1Br,5.03%
2,Cc1cc(CN(C)CCC(O)c2ccccc2)nn1C (stereo unspecified),-3.3%
3,COc1ccc(-n2nnc(C(=O)NC(C)C)c2C2CC2)cc1,40.1%
4,Cc1ccccc1CC1(C(=O)O)CCCN(c2ncccn2)C1 (stereo unspecified),8.64%
5,Cc1ccc(OCc2ccc(C(=O)O)s2)cc1C,-32.9%
6,CCc1cc(C(F)(F)F)c2c(C3CCN(C(=O)COC)CC3)noc2n1,52%
7,Cc1nc(CN2CCCC(NCc3ccsc3)C2)no1 (stereo unspecified),20.1%
8,Cc1c(C(=O)NCCC(C)C)nnn1-c1cccc2c1CCN(C)C2,36.3%
9,N#CCSCCCN1CCN(C(=O)C2CCCC2)CC1,50.7%
10,Cc1cc(C[C@@H]2COC[C@H]2NCc2ccccc2C(F)(F)F)on1,50%
11,COc1ccc2c(c1)OC1(CCN(Cc3ccc(C)cc3)CC1)CC2=O,31.2%
12,Cc1cnc(CN(Cc2ccc(Cl)s2)C2CCN(C)C2)o1 (stereo unspecified),51.2%
13,Cc1ccoc1C(=O)NC1CCN(CC(=O)N(C)c2ccccc2)CC1,22.3%
14,COC(=O)C1=C(C)N=C2SCC(=O)N2C1c1cnn(C)c1C (stereo unspecified),22.6%
15,CC(C)COCCNC1CCN(c2ccccn2)CC1,41.4%
16,c1cc(CNCC2CNc3ccnn3C2)cc(N2CCOCC2)n1 (stereo unspecified),62.1%
17,Cc1ccc(C(CNCc2cccc3c2OCO3)N2CCOCC2)o1 (stereo unspecified),29.4%
18,Cc1cc(C)c(CNC(=O)C2COc3ccccc3C2)c(=O)[nH]1 (stereo unspecified),32.9%
